In the library only some 0.74% were active in any assay of this set; here they are far more common.
FEN1 inh-1: qHTS Assay for the Inhibitors of Human Flap endonuclease 1 (FEN1) | P39748 | Recombinant FEN1 flap cleavage, fluorescence, 15 min | Potency, µM (top dose mostly 114 µM), most hits filed as inhibitors | actives 0.35% (n = 390,000) | AID 588795, 2011; further: nearly all actives have a fitted effect of over 65% in size
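Recombinant FEN1 (10 nM) was preincubated with pin-transferred compounds for 15 min at room temperature, then flap DNA substrate (50 nM final) was added. Plates were read at 0 and 15 min, and normalized concentration–response data were fitted to a four-parameter Hill equation.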
RECQ1 inh: qHTS Assay for Inhibitors of RecQ-Like Dna Helicase 1 (RECQ1). ATP-dependent DNA helicase Q1 (Homo sapiens), P46063. RECQ1 DNA unwinding, red fluorescence kinetic read. Potency, µM (titrated, usually from 57.3 µM), usual class: inhibitors. actives 0.54% (n = 240,000). AID 2549, 2010; further: nearly all actives have a fitted effect of over 30% in size
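RECQ1T1 50 nM; forked duplex (20 bp + 30-nt ss tails) 200 nM, ATP 2 mM final; pH 8.0, 2 mM MgCl2, 2.5 ug/ml poly(dI-dC); 15 min compound preincubation; discontinuous kinetic read over 2 h at RT.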
APEX1 inh: qHTS Assay for Inhibitors of the Human Apurinic/apyrimidinic Endonuclease 1 (APE1); DNA repair nuclease/redox regulator APEX1 (Homo sapiens), P27695; recombinant APE1, TAMRA/BHQ-2 abasic DNA cleavage fluorescence; Potency, µM (titrated, usually from 65.8 µM), hits mostly inhibitors; AID 2517, 2012; actives 0.35% (n = 350,000); further: nearly all actives have a fitted effect of over 55% in size
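0.75 nM APE1 + cpd, 15 min RT; start w/ 50 nM TAMRA/BHQ-2 THF-abasic dsDNA; kinetic fluor 525/598 nm ×3 reads @60 s; Δ(read3−read1); normalized to DMSO and NSC13755 control wells.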
BLM helicase inh: qHTS Assay for Inhibitors of Bloom's syndrome helicase (BLM); RecQ-like DNA helicase BLM (Homo sapiens), P54132; actives 0.2% (n = 350,000); Potency, µM (titrated, usually from 56.1 µM), usual class: inhibitors; recombinant BLM DNA unwinding, fluorescence dequenching; further: nearly all actives have a fitted effect of over 35% in size
PGK inhibitor: qHTS Assay to Find Inhibitors of Phosphoglycerate Kinase; Potency, µM (highest dose often 57.5 µM), usual class: inhibitors; PGK/GAPDH coupled, Kinase-Glo luminescence, 60 min; actives 0.043% (n = 380,000); Phosphoglycerate kinase, glycosomal (Trypanosoma brucei brucei), P07378; further: nearly all actives have a fitted effect of over 60% in size
Target sequence (P07378 whole entry, looked up): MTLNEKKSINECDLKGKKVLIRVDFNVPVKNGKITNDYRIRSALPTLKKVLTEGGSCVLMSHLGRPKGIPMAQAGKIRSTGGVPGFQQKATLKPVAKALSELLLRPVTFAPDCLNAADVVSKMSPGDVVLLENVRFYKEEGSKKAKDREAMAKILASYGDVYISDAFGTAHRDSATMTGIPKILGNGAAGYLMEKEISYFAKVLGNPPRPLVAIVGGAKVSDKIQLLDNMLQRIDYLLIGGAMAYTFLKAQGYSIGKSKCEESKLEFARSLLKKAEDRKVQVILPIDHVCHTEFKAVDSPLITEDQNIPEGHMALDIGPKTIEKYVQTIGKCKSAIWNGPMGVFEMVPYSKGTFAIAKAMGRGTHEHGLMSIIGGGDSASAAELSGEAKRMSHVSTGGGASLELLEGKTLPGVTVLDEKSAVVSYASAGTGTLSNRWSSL
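Luminescent ATP detection (Kinase-Glo Plus) follows a 60-minute room-temperature incubation, with wells lacking PGK as controls. Buffer: 100 mM TEA (pH 7.6), 5 mM MgCl2, 0.01% Tween-20. Coupling enzyme GAPDH (100 nM final) supplies unstable 1,3-BPG in-well.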
FEN1 inh-2: qHTS Assay for the Inhibitors of FEN1: Confirmatory Assay for Cherry-picked Compounds | shares compounds with FEN1 inh-1 | FEN1 flap cleavage, TAMRA/BHQ2 fluorogenic DNA substrate | Potency, µM, most hits filed as inhibitors | actives 79% (n = 880) | AID 720498, 2013; further: nearly all actives have a fitted effect of over 60% in size
A number is an active result; . = inactive; ? = inconclusive; / = not tested or not shown. The call rests on the fitted dose curve; in most records, active means well fitted curve in the direction sought with a large enough effect; inconclusive means small, poorly fitted or top-dose-only effect, or another doubt; inactive means no such curve, though single readings can be large; an effect the other way counts as inactive or inconclusive.

SMILES | FEN1 inh-1 | RECQ1 inh | APEX1 inh | BLM helicase inh | PGK inhibitor | FEN1 inh-2
O=C1NC(=S)N(C2CC2)C(=O)/C1=C/c1ccc2c(c1)CCN2CCCCl | ? | ? | ? | ? | . | 76
O=C1NC(=O)N(Cc2ccccc2)C(=O)/C1=C\C=C\c1ccco1 | ? | ? | ? | ? | . | ?
C[C@@H]1O[C@@H](O[C@@H]2C=C3CC[C@@H]4[C@H](CC[C@]5(C)[C@@H](c6ccc(=O)oc6)CC[C@]45O)[C@@]3(C)CC2)[C@H](O)[C@H](O)[C@H]1O | / | / | . | / | / | /
C[n+]1c2ccccc2nc2ccc(NCCO)cc21 | 40µM | / | 27µM | 18µM | ? | 43
Cc1cc(/C=C2\C(=O)NC(=O)N(Cc3ccccc3)C2=O)c(C)n1-c1ccc(Cl)c(C(=O)O)c1 | 79µM | 35µM | ? | . | 13µM | ?
Cc1ccc2ccccc2c1 | / | . | . | / | / | /
CN(C)N=O | . | . | . | / | . | /
N#CC(C#N)=Cc1ccc(C=C(C#N)C#N)cc1 | . | . | . | . | . | 95
CN1C(=O)/C(=C/c2ccc(Cl)s2)C(=O)NC1=S | . | / | . | . | . | /
COC(=O)C1=C(c2cc3ccccc3o2)C[C@@H]2CC[C@H]1N2C(=O)NCCCOC(C)C | . | / | / | / | . | /
Clc1ccccc1C(c1ccccc1)(c1ccccc1)n1cccn1 | / | . | . | . | / | /
COC1C(O)C(C)OC(OC2C(Oc3cccc4c(O)c5c(=O)oc6ccc(C)c7c(=O)oc(c34)c5c67)OC(C)C(O)C2O)C1O (configuration not stated) | 1.8µM | / | / | / | . | 6
CC1(C)COC(Nc2ccc(Cl)cc2)=N1 | . | . | . | . | . | /
CCOC(=O)c1ccc(N=Cc2c(O)n(-c3ccc(OC)cc3)c(=S)[nH]c2=O)cc1 | ? | . | . | . | . | 9.5
CCN1/C(=C/C=C/C2=[N+](CC)c3ccccc3C2(C)C)C(C)(C)c2ccccc21 | / | / | / | / | ? | 67
Cc1ccc(-n2c(C)cc(/C=C3/C(=O)NC(=O)N(Cc4ccco4)C3=O)c2C)cc1 | . | ? | ? | . | . | /
Cc1sc2c(c1C)C(c1cccs1)=NCC(=O)N2CC(=O)NCc1cccs1 | . | . | . | . | . | /
COc1ccc2c(c[n+](C)c3c4cc5c(cc4ccc23)OCO5)c1OC | ? | . | . | . | / | /
C=CCn1c(CSc2ccccc2[N+](=O)[O-])n[nH]c1=S | ? | / | ? | . | . | 76
CN1C(=O)C(=Cc2ccc(Sc3ccccc3)o2)C(=O)N(C)C1=S | . | / | / | / | . | 85
COc1cccc(OC)c1-c1nn2c(-c3n[nH]c4c3CCC4)nnc2s1 | ? | / | / | / | / | ?
Cc1ccccc1-n1c(C)cc(/C=C2/C(=O)NC(=O)N(Cc3ccco3)C2=O)c1C | . | . | . | . | / | ?
CCOC(=O)C1=Nc2ccccc2/C1=C\c1c(O)n(C)c(=O)n(C)c1=O | . | . | . | . | . | /
Cc1ccc2c(C)c3ccc4ccccc4c3c[n+]2c1 | 8.9µM | / | / | / | . | 6.7
C=Cc1cc(OC)c2c(c1)c(=O)oc1c2cc(OC)c2c(O)ccc(C3OC(C)C(O)C(C)(O)C3O)c21 (configuration not stated) | 1.3µM | / | / | / | . | 1.7
SMILES | FEN1 inh-1 | RECQ1 inh | APEX1 inh | BLM helicase inh | PGK inhibitor | FEN1 inh-2
CNc1ccc2nc3ccccc3[n+](C)c2c1 | ? | / | 21µM | 18µM | . | 38
CC(C(=O)c1c[nH]c2ccccc12)N1CCN(C(=O)c2ccco2)CC1 (configuration not stated) | . | . | . | . | . | /
COc1cc2c(ccc3c4cc(OC)c(OC)cc4c[n+](C)c23)cc1O | 3.5µM | / | / | / | . | 2.7
O=C1c2ccccc2C(Nc2ccc(S(=O)(=O)N3CCCCCC3)cc2)N1c1ccccn1 (configuration not stated) | ? | . | . | . | . | /
O=C(N/N=C\C1C(=O)NC(=S)N(c2ccccc2)C1=O)c1ccc(O)cc1 (configuration not stated) | . | . | . | . | . | /
CN1/C(=C\C=C2C(=O)NC(=O)NC2=O)C(C)(C)c2ccccc21 | . | . | . | . | . | /
COc1ccc(/C=C2/C(=O)NC(=O)N(Cc3ccco3)C2=O)cc1 | / | . | . | . | / | /
Cc1ccc(N2C(=O)NC(=O)/C(=C\c3ccoc3)C2=O)cc1 | . | ? | ? | . | . | /

Screens (PubChem)
